# Measured values: PubChem BioAssay AID1159524 (National Center for Advancing Translational Sciences (NCATS), 2015)
# The campaign covered roughly 410,000 compounds. About 5,100 (1.2%) were called active. Another 8% or so got no clear call; they are omitted. The call rests on the fitted dose curve; tested in HEK293T cells. Only a selection was taken, and actives are over-represented in it overall.
# Assay: High Throughput Screening for Foot and Mouth Disease Virus Antivirals; further: read-out not given here; nearly all actives have a fitted effect of over 45% in size
# Details: FMDV antiviral cell-based qHTS; series mostly up to 57.9 µM; activity change, negative = inhibition: at the top concentration
# On the % scale 0 is the no-effect control and ±100 the full control effect; potency means the concentration at half of the fitted maximal effect.
Structure (SMILES),"activity change, negative = inhibition",Potency
CCCCC/C=C\C/C=C\C/C=C\C=C\[C@H](CCCC(=O)O)OO,-15.4% [at 0.463 µM] (inactive),
CSc1ccc(C2C(C(=O)Nc3ccccc3)=C(C)Nc3nc4ccccc4n32)cc1 (configuration not stated),-22% (inactive),
O=C(/C=C/c1cnc2ccccc2n1)NC1CCCCCC1,36.2% (inactive),
CC(=O)c1ccc(NC(=O)CSc2nc(-c3ccccc3F)nc3c2c(=O)n(C)c(=O)n3C)cc1,-7.87% (inactive),
CCOc1ccc(NS(=O)(=O)c2ccc(C(=O)NCC3CCCO3)cc2)cc1 (configuration not stated),-20.1% (inactive),
COC(=O)c1ccc(CN2CCCC(C(=O)Nc3cccc(-n4cnnn4)c3)C2)cc1 (configuration not stated),,28.2 µM (active)
O=C(c1ccco1)N(Cc1nc2ccccc2c(=O)[nH]1)C1CCCC1,-1.37% (inactive),
COc1ccc(CCNC(=O)c2c3c(nc4ccccc24)C(=O)N(C2CCCCC2)C3)cc1OC,3.37% (inactive),
COC(C/C=C/C(=O)[C@@H](C)OCc1ccccc1)OC,,39.8 µM (active)
O=C(OCc1ccccc1F)c1ccc2c(c1)OCCO2,44.5% (inactive),
CCNCCCNCCCNCCCNCC,-1.93% (inactive),
COCC(C)NS(=O)(=O)c1ccc(N2CCCCS2(=O)=O)cc1 (configuration not stated),-9.65% (inactive),
CC(=O)Nc1cc(C(=O)NCc2ccc(F)cc2Cl)ccc1Sc1ccc(Cl)cc1,-7.66% (inactive),
O=C(Nc1cccc(F)c1)N1CC2(CCN(C(=O)c3csnn3)CC2)C1,-5.25% (inactive),
O=C(CSc1ncc(CO)n1Cc1ccc(F)cc1)NCc1ccco1,-18.2% (inactive),
CCc1ccccc1NC(=O)CSc1nc(C)c(C(=O)Nc2ccccc2)c(-c2ccc(Cl)cc2)c1C#N,-3.98% (inactive),
Cn1nnnc1SCCCNCc1cccc(OCc2ccc(Cl)cc2)c1,-12.9% (inactive),
Cc1cc(C)n(CC(C)NCc2c(C(=O)N3CCOCC3)nc3c(C)cccn23)n1 (configuration not stated),7.32% (inactive),
CCCC1OC23CCCCC2C(C#N)(C#N)C1(C#N)C(=N)O3 (configuration not stated),,20 µM (active)
O=C(CCS(=O)(=O)c1ccc2c(c1)NC(=O)CO2)Nc1cccc(C(F)(F)F)c1,-28.2% (inactive),
CCS(=O)(=O)N1CCCC(C(=O)NCCCN(C)Cc2ccccc2)C1 (configuration not stated),-15.3% (inactive),
CCOC(=O)C1=C(c2ccc(OC)cc2)C(=O)c2ccccc2C1=O,,3.55 µM (active)
CC1CCCCC1NC(=O)/C(C#N)=C/C=C/c1ccccc1[N+](=O)[O-] (configuration not stated),,28.2 µM (active)
O=C(c1csnn1)N1CCC2(CCN(Cc3nccs3)CC2)CC1,-6.87% (inactive),
Cc1ccc(CCNC(=O)c2ccc3c(c2)nc2n3CCC(C)C2)cc1 (configuration not stated),-9.81% (inactive),
Cc1ccc(S(=O)(=O)N2CCC(C(=O)Nc3cc(C)ccc3C)CC2)cc1,-22.2% (inactive),

Structure (SMILES),"activity change, negative = inhibition",Potency
Cc1cc(C)cc(NS(=O)(=O)c2cc3c(cc2C)NC(=O)CO3)c1,131% (inactive),
C=CC(C1=CC(=O)C=CC1=O)c1ccc(O)cc1 (configuration not stated),-1.66% (inactive),
COc1ccccc1-c1nc(NCc2cccs2)c2ccccc2n1,-20.1% (inactive),
COc1ccc(CCNc2ncnc3c2cnn3-c2ccc(C)cc2)cc1,-11.5% (inactive),
Cc1ccc(NC(=O)c2nc(S(=O)(=O)Cc3cccc(C)c3)ncc2Cl)cc1,,25.1 µM (active)
CC(C)c1csc(CN2CCC(CO)(Cc3ccccc3)CC2)n1,-8.62% (inactive),
COC(=O)c1ccc(NC(=O)CCc2c(C)nn(-c3ccc(N4CCCC4)nn3)c2C)cc1,8.9% (inactive),
COC(=O)c1ccccc1C(=O)NCc1nc(N2CCCC2)c2cccc(C)c2n1,-14.1% (inactive),
CCNc1nc2[nH]c(=O)c3c(c2s1)OC(N)=C(C#N)C3c1cccs1 (configuration not stated),38.9% (inactive),
Cc1ccccc1CNC(=O)c1cccc(NC(=O)c2nsc3ccccc23)c1,11.9% (inactive),
COc1cccc(Cn2c(=O)c(C)nc3cnc(Oc4ccccc4)nc32)c1,-22.8% (inactive),
O=C(c1cccc(F)c1)N1CCC2(CCCN(Cc3ccncc3)C2)CC1,-26.4% (inactive),
C=CCN1CCN(C(=O)CCCc2ccccc2)CC1,,14.1 µM (active)
COc1ccc(-n2c(=O)c(C)nc3cnc(N4CCOCC4)nc32)cc1,-8.77% (inactive),
Oc1c(Cl)cc(Cl)c(Cl)c1Cc1c(O)c(Cl)cc(Cl)c1Cl,,5.62 µM (active)
COc1ccc(S(=O)(=O)N2CCCCCC2)cc1C(=O)N(C)Cc1cccc(OC)c1OC,-17.4% (inactive),
Cc1cnc(-n2ncc(C(=O)N3CCN(C(C)C)CC3)c2-c2ccco2)nc1-c1ccc(F)cc1,-16% (inactive),
CC(=O)c1ccc(NC(=O)c2nc3nc(C)cc(C(F)F)n3n2)cc1,18.7% (inactive),
Cn1c(-c2sccc2OCc2cccc(C(F)(F)F)c2)n[nH]c1=S,-19.8% (inactive),
COc1cccc(Cn2c(=O)c(-c3ccccc3)nc3cnc(OC)nc32)c1,-2.17% (inactive),
C#Cc1cc(N2CCN(C(=O)c3ccoc3)CC2)n2nc(-c3cccc(Cl)c3)cc2n1,,11.2 µM (active)
O=C(NC1(C(F)(F)F)N=C(c2ccccc2)N(C2CCCCC2)C1=O)c1ccccc1F (configuration not stated),-26.5% (inactive),
COc1ccccc1C(=O)Nc1c(C(=O)Nc2ccc(C)cc2)oc2ccccc12,-7.71% (inactive),
O=C(O)C1CCCN1S(=O)(=O)c1ccc(Br)cc1 (configuration not stated),-7.27% (inactive),
CC(=O)Nc1ccc(S(=O)(=O)N2CCN(CCCOc3cc(C)ccc3C)CC2)cc1,,31.6 µM (active)
CC1=C(C(=O)OCc2ccccc2)C(c2ccco2)n2ncnc2N1 (configuration not stated),,28.2 µM (active)

Structure (SMILES),"activity change, negative = inhibition",Potency
O=C(O)CCc1cccnc1,-16.2% (inactive),
CCS(=O)(=O)N1CCc2cc(C(=O)N3CCN(c4ccccc4OC)CC3)ccc21,-12.5% (inactive),
CC(C)=CCN1CCC2(CCc3ccccc32)CC1,-6.05% (inactive),
CCn1c2ccccc2c2cc(CN3CCN(Cc4cccc(Cl)c4)CC3)ccc21,13.2% (inactive),
O=C(c1ccccc1)c1ccc2nc(N3CCCCC3)c3nncn3c2c1,,10 µM (active)
COc1ccc(CN2C(=O)C(NC(=O)c3cccc(C)c3)(C(F)(F)F)N=C2c2ccccc2)cc1 (configuration not stated),-15.2% (inactive),
CCOC(=O)c1c(C)[nH]c(C)c1S(=O)(=O)N(C)CC(=O)N1CCN(c2ccccc2)CC1,12% (inactive),
O=C(Nc1ccccc1Cl)N1CCC(CN2CCCC2)CC1,-5.25% (inactive),
COc1ccc(C(=O)NC2CCCc3c2cnn3-c2cccc(C)c2C)c(OC)n1 (configuration not stated),,17.8 µM (active)
COc1ccccc1N1CCN(C[C@@H]2CN3C(=O)N(C)c4ccccc4C3=N2)CC1,-13.2% (inactive),
O=C(O)c1ccc2c(c1)C(=O)N(c1ccc(/C=C/C(=O)c3ccccc3)cc1)C2=O,,14.1 µM (active)
O=C(OCC(=O)N1CCN(C(=O)c2ccco2)CC1)c1c(Cl)cccc1Cl,-0.603% (inactive),
CCOc1ccc(OCC)c(Nc2nc3ccccc3n3nnnc23)c1,-21% (inactive),
COc1cc(C(=O)N2CCC(c3ccncc3)CC2)cc(OC)c1OC,23.5% (inactive),
c1ccc(CNc2ncncc2-c2cccnc2)cc1,-17.3% (inactive),
COc1ccc(C(=O)Nc2ccc(-n3nncc3-c3ccccc3)cc2)cc1OC,0% (inactive),
Cc1cc(C)c2oc(-c3cccc(NC(=O)c4cccc(F)c4)c3C)nc2c1,-3.43% (inactive),
O=C(OCC(=O)N1CCN(C(=O)c2ccco2)CC1)c1ccc(Cl)c(Cl)c1,0% (inactive),
O=c1ccn([C@@H]2O[C@H](COP(=O)(O)OP(=O)(O)OP(=O)(O)O)[C@@H](O)[C@H]2O)c(=O)[nH]1,-14% (inactive),
COc1ccc(NC(=O)C2=CC(c3ccc(OC)c(OC)c3)=NS(=O)(=O)N2C)cc1,,31.6 µM (active)
O=c1c2ccccc2nc(/C=C/c2ccco2)n1-c1ccccc1O,-25% (inactive),
CC1Oc2ccccc2N(Cc2cccnc2)C1=O (configuration not stated),6.82% (inactive),
COc1ccc(CNC(=O)COC(=O)c2c(C)nn(-c3ccccc3)c2C)cc1OC,,39.8 µM (active)
O=C(c1ccncc1)N1CCC2(CCCN(C(c3ccccc3)c3ccccc3)C2)CC1,-21% (inactive),
COC(=O)c1cnc(N2CCN(c3ccccc3OC)CC2)c2ccccc12,-10.8% (inactive),
CC(=O)Nc1cccc(/C(C)=N/NC(=O)c2c(-c3ccccc3Cl)noc2C)c1,,25.1 µM (active)

Structure (SMILES),"activity change, negative = inhibition",Potency
CCOC(=O)c1c(NC(=O)c2cc(CC)on2)sc(C(C)=O)c1C,0.248% (inactive),
CCNS(=O)(=O)c1ccc(CCC(=O)N2CCN(c3cc(Cl)ccc3C)CC2)cc1,,15.8 µM (active)
Cc1ccc(CN2CCCn3nc(C(=O)NCc4ccccc4Cl)cc3C2=O)cc1,-14.4% (inactive),
CC(C)NC(=O)N1CCCC2(CCN(C(=O)c3cccn3C)CC2)C1,1.59% (inactive),
O=C(COC(=O)c1ccccc1)c1ccc2c(c1)OCCO2,,12.6 µM (active)
COc1cc(=O)n2c(c1C(=O)N(C)Cc1nonc1C)CCN(C(=O)c1ccc(C)cc1C)CC2,3.5% (inactive),
COc1ccc(NC(C)=O)cc1NC(=O)CN1CCN(c2ccc(F)cc2)CC1,-19% (inactive),
COc1ccc(-c2nc3cnc(N(C)C)nc3n(Cc3cccs3)c2=O)cc1,-1.02% (inactive),
Cn1cccc1C(=O)N1CCC[C@@]2(CCN(Cc3nccs3)C2)C1,-10.5% (inactive),
COCCn1c(=O)c(-c2ccccc2)nc2cnc(N3CCOCC3)nc21,2.36% (inactive),
Nc1ccc2c(c1)C(=Cc1cccnc1)c1ccccc1-2,9.55% (inactive),
CCOC(=O)N1CCC(N2CCOc3ccc(CN4CCC(O)(c5cccnc5)CC4)cc3C2)CC1,1.1% (inactive),
Cc1ccc(NS(=O)(=O)c2ccc3c(c2)CC(=O)N3)cc1Cl,25.8% (inactive),
CC1(C(=O)O)CCN1C(=O)/C=C/c1ccccc1 (configuration not stated),-4.75% (inactive),
COc1ccc(-c2c(C)c3ccc(O)c(CN4CCCC4)c3oc2=O)cc1OC,-12.7% (inactive),
CCOC(=O)/C(=C\c1ccc([N+](=O)[O-])cc1)C(=O)c1cc(C(C)=O)c(Nc2ccccc2)s1,,15.8 µM (active)
Cc1c(NC(=O)C(C)(C)C)cccc1-c1nc2ccccc2s1,-7.55% (inactive),
COC(=O)C1CCCCN1Cc1ccc2c(c1)CN(Cc1cc(OC)c3c(c1)OCO3)CCO2 (configuration not stated),-17.6% (inactive),
O=c1c(CN2CCOc3ccc(CN4CCC(Oc5cccnc5)CC4)cc3C2)coc2ccccc12,-10.3% (inactive),
CC1(C(=O)NS(=O)(=O)c2ccccc2)CCN1C(=O)C/C=C/c1ccccc1 (configuration not stated),-14.2% (inactive),
CC(=O)c1ccc(F)c(-c2cc(C)cc3c2OC(CNC(=O)Cc2c[nH]c4ccccc24)C3)c1 (configuration not stated),6.09% (inactive),
Cc1cc(C)nc(S/C=C/C(=O)c2ccccc2)n1,,12.6 µM (active)
CC(C)(c1ccc(OC[C@@H]2CO2)cc1)c1ccc(OC[C@H]2CO2)cc1,-6.2% (inactive),
O=c1c(-c2ccc(F)c(F)c2)nc2cncnc2n1-c1ccccc1,7.12% (inactive),
